Screens (PubChem)
Lmaj promast: inhibitors of Leishmania major promastigote growth; Leishmania major promastigotes, resazurin fluorescence viability; inhibition, % at 10 µM; 200,000 compounds, 9% hits; AID 1063; in the data active means inhibition above about 50%;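 further: promastigotes grown with compound for 44 hours at 28 °C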
Insulin prom inh: TRM-6 insulin promoter activity inhibition; AID 1273; TRM-6 cells (human fetal islet line), insulin promoter-eGFP reporter, imaging; reporter expression induced with tamoxifen; inhibition, % at 2 µM; 130,000 compounds, 0.9% hits;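 active means inhibition above the mean plus 3 SD, with well images judged a real hit on visual review, cut at about 60% in these data, passing the limit was not always enough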
Ins promoter up: MIN6 insulin promoter up-regulation. MIN6 insulin promoter-GFP reporter, high-content imaging; hits give high values. AID 1625. z-score at 5 µM. 190,000 compounds, 0.3% hits;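 active means z-score above 3 at 5 µM with at least 500 cells counted in the well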
Autophagy mod: alters autophagy in cells | MEF GFP-LC3 puncta imaging; test concentration mostly 10 µM | calls only at 10 µM (by protocol) | 190,000 compounds, 0.98% hits;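 active means percentage of spot-positive cells more than 3 SD above its plate mean, without a fluorescence outlier flag or 80% toxicity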;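 further: spot-positive cell cutoff set from DMSO-treated cells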
WT yeast gro inh: growth inhibition of WT yeast, mitochondrial fusion screen; mitochondrial fusion phenotypic screen, WT strain; inhibition, % at 10 µM; 190,000 compounds, 2.1% hits; AID 1362; in the data active means inhibition above about 58%; tested in S. cerevisiae
* marks the source's active call; other numbers are inactive results; ! = a repeat was not active. A selection: hits, their analogues and other compounds. The true share with any hit is near 11%.

`CC(=O)NC1(C(F)(F)F)C(=O)Nc2c1c(=O)[nH]c(=O)n2CCc1ccccc1` (stereo unspecified) gave Ins promoter up 0.08.
For COc1cc(C2C(C#N)=C(N)N(Nc3ccccc3)C3=C2C(=O)CC(C)(C)C3)ccc1OCc1ccccc1 (stereo unspecified) the results were Lmaj promast 100*, Ins promoter up -0.35, Autophagy mod inactive and WT yeast gro inh -9.
Screening CCc1cccc(C)c1NC(=O)CSc1nc(-c2ccccc2F)nc2nc[nH]c12 returned Lmaj promast 62*, Insulin prom inh 23, Ins promoter up 0.15, Autophagy mod inactive and WT yeast gro inh -4.
Screening Cc1cc(C(F)F)n2nc(C(=O)Nc3ccc(S(=O)(=O)N4CCCCCC4)cc3)nc2n1 returned Lmaj promast 3, Insulin prom inh 100*, Autophagy mod inactive and WT yeast gro inh -14.
`O=C(COc1ccc(Br)cc1Cl)NC(=O)NCc1ccccc1` gave Lmaj promast 54*, Insulin prom inh 3, Ins promoter up -0.2, Autophagy mod inactive and WT yeast gro inh 3.
`Cc1ncc(CN2CCC(CO)(CCOc3ccccc3)CC2)s1` gave Ins promoter up -0.14.
`O=C(CCc1ccc(S(=O)(=O)NCCc2ccccc2)cc1)NCc1ccco1` gave Lmaj promast -2, Insulin prom inh -425, Autophagy mod inactive and WT yeast gro inh -6.
`CCN(CC)CCOC(=O)C(c1ccccc1)c1ccccc1` gave Lmaj promast -4, Insulin prom inh 43, Autophagy mod inactive and WT yeast gro inh 13.
For CCc1ccc(C(=O)COC(=O)c2cnccn2)cc1 the results were Lmaj promast -5, Insulin prom inh -50, Ins promoter up 0.14, Autophagy mod inactive and WT yeast gro inh 1.
Nc1cc([N+](=O)[O-])ccc1O was read as Lmaj promast 98*, Ins promoter up 0.8, Autophagy mod inactive and WT yeast gro inh -4.
CC(=O)Nc1ccc(N2C(=O)CSC2c2c(F)cccc2Cl)cc1 (stereo unspecified) was read as Lmaj promast -4, Insulin prom inh 8, Ins promoter up 0.21, Autophagy mod inactive and WT yeast gro inh -15.
Screening CC1CN(S(=O)(=O)c2ccc(C(=O)Nc3nnc(-c4ccco4)o3)cc2)CC(C)O1 (stereo unspecified) returned Lmaj promast -8, Insulin prom inh 57, Ins promoter up -0.32, Autophagy mod inactive and WT yeast gro inh 3.
`COc1ccc(C2C(C#N)=C(/N=C/N3CCN(C)CC3)OC3=C2C(=O)CC(C)(C)C3)cc1` (stereo unspecified) gave Lmaj promast 100*, Insulin prom inh 6, Ins promoter up -0.37, Autophagy mod inactive and WT yeast gro inh -11.
COc1ccc(CNC(=O)N[C@@H](CC(C)C)C(=O)O)cc1OC was read as Ins promoter up -0.09.
Clc1ccccc1-c1nc2ccccc2c2nc3ccccc3n12 was read as Lmaj promast 20, Insulin prom inh 18, Ins promoter up -0.18, Autophagy mod active and WT yeast gro inh 20.
Cc1cc2c(cc1C)-c1nnc(-c3ccc4ccccc4n3)n1C(C)(C)C2 was read as Lmaj promast 47, Insulin prom inh 0, Ins promoter up 0.09, Autophagy mod inactive and WT yeast gro inh 1.
`COc1ccc(C(C(=O)NC2CCCCC2)N(C(=O)c2sc(C)nc2C)c2ccc(C(C)=O)cc2)cc1` (stereo unspecified) gave Lmaj promast -4, Insulin prom inh 17, Autophagy mod inactive and WT yeast gro inh 24.
Screening COC(=O)C1=C(C)N=C2SC(C#N)=C(N)N2C1c1cccc(OC)c1 (stereo unspecified) returned Lmaj promast 24, Insulin prom inh 100*, Ins promoter up 0.01, Autophagy mod inactive and WT yeast gro inh -8.
`COC(=O)[C@@]1(Cc2ccc(OC)cc2)[C@H]2c3cc(C(=O)N(C)C)n(Cc4ccc(OC(F)(F)F)cc4)c3C[C@H]2CN1C(=O)c1ccccc1` gave Lmaj promast 50*, Insulin prom inh 30, Ins promoter up -0.78, Autophagy mod inactive and WT yeast gro inh 35.
`O=C(c1ccccc1F)N1CCC(N2CCCCCC2)CC1` gave Lmaj promast 73*, Insulin prom inh 39, Ins promoter up 0.52, Autophagy mod inactive and WT yeast gro inh -10.
`CCOC(=O)c1c(NS(=O)(=O)c2ccc(Br)cc2)sc2c1CCC2` gave Lmaj promast -5, Insulin prom inh 58, Autophagy mod inactive and WT yeast gro inh 65*.
Screening CCOc1ccc2c(c1)OC(c1ccc(OC)cc1)(C(F)(F)F)NC2=O (stereo unspecified) returned Lmaj promast 100*, Ins promoter up 0.05, Autophagy mod inactive and WT yeast gro inh 40.
CC(C)(C)CC(C)(C)NCC(O)COc1c(F)cc(Br)cc1F (stereo unspecified) was read as Lmaj promast 100*, Insulin prom inh -41, Ins promoter up -0.79, Autophagy mod inactive and WT yeast gro inh 27.
For COc1ccc(C(=O)NCc2nnc(SCC(=O)Nc3nc4ccccc4s3)o2)cc1OC the results were Lmaj promast 44, Insulin prom inh -8, Ins promoter up -0.7, Autophagy mod inactive and WT yeast gro inh -4.
For Oc1[nH]c(=S)sc1/C=C1\C(c2ccccc2)=Nc2ccccc21 the results were Lmaj promast 83*, Ins promoter up 2.5, Autophagy mod inactive and WT yeast gro inh -14.
COC(=O)c1ccc(NC(=O)Nc2ccc(F)cc2)cc1 was read as Lmaj promast -8, Ins promoter up -3.5, Autophagy mod inactive and WT yeast gro inh 24.
For O=C(Nc1cccc(S(=O)(=O)N2CCOCC2)c1)c1ccco1 the results were Lmaj promast 93*, Insulin prom inh -32, Ins promoter up 0.62 and Autophagy mod inactive.
`COc1ccc(C(=O)C[n+]2cn(C(F)F)c3ccccc32)c(F)c1` gave Lmaj promast 2, Autophagy mod inactive and WT yeast gro inh 70*.
Screening Cc1ccc(S(=O)(=O)CC(CN2CCCCC2)N2CCCCC2)cc1 (stereo unspecified) returned Lmaj promast 97*, Insulin prom inh 0, Ins promoter up 2.4, Autophagy mod inactive and WT yeast gro inh -24.
Screening CCOc1ccc(CCNC(=O)CSCc2ccc(C)cc2)cc1OCC returned Lmaj promast 1, Insulin prom inh -35, Ins promoter up 0.67, Autophagy mod inactive and WT yeast gro inh 9.
For O=C(Nc1cccc(Br)c1)c1ccc(OC2CSC2)cc1 the results were Lmaj promast 2, Ins promoter up -0.13, Autophagy mod inactive and WT yeast gro inh 5.
For CCN1C(=O)c2cccc3c(S(=O)(=O)NCc4cccnc4)ccc1c23 the results were Lmaj promast 70*, Insulin prom inh -20, Ins promoter up -0.14, Autophagy mod inactive and WT yeast gro inh -1.
`COc1ccc(NC(=O)c2nc3nc(C)cc(C(F)F)n3n2)cc1OC` gave Lmaj promast -2, Insulin prom inh 71*, Ins promoter up 0.64, Autophagy mod inactive and WT yeast gro inh 10.
`O=C(O)CCSCCCN1C(=O)c2cccc3cccc(c23)C1=O` gave Lmaj promast -4, Insulin prom inh -50, Ins promoter up -0.57, Autophagy mod inactive and WT yeast gro inh -2.
`O=C1CN(CC(=O)Nc2cccc(Cl)c2Cl)c2ccccc2N1` gave Lmaj promast -1, Insulin prom inh -220, Ins promoter up -0.36, Autophagy mod inactive and WT yeast gro inh 10.
